This is part of a sample that, as a whole, favours compounds with a hit. Of some 79,000 tested, about 15% had one in any assay. No stated cut-off is given here; in the data, active means growth inhibition above about 70%; inactive means the rest.
What was measured:
[1] = NCI Yeast Anticancer Drug Screen. Data for the rad50 strain (AID 155);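 further: 0% = growth of vehicle-only cultures of the same strain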; conditions: S. cerevisiae rad50 strain growth inhibition; at 50.0 µM; active compounds read high
Outline: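 A DNA repair-deficient yeast mutant serves as the test organism; compound-induced growth inhibition is calculated against vehicle-treated cells.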

[2] = NCI Yeast Anticancer Drug Screen. Data for the mec2-1 strain (AID 157); conditions: S. cerevisiae mec2-1 strain, at 50.0 µM, active compounds read high
Outline: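 Readout is yeast growth inhibition, normalised to vehicle-treated controls, in the mec2-1 strain exposed to compound.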

[3] = NCI Yeast Anticancer Drug Screen. Data for the sgs1 mgt1 strain (AID 161);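 further: 0% = growth of cultures given vehicle only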; conditions: S. cerevisiae sgs1 mgt1 strain, at 50.0 µM, active compounds read high
Outline: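 Percent growth inhibition was derived by comparing compound-exposed mutant yeast with vehicle-exposed cultures. The strain carries alterations in DNA damage repair.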

[4] = NCI Yeast Anticancer Drug Screen. Data for the cln2 rad14 strain (AID 165);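 further: 0% = growth equal to vehicle treated cultures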; conditions: S. cerevisiae cln2 rad14 strain, at 50.0 µM, active compounds read high
Outline: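 Relative to vehicle controls, growth inhibition of compound-treated cln2 rad14 yeast was recorded.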

[5] = NCI Yeast Anticancer Drug Screen. Data for the bub3 strain (AID 167); conditions: S. cerevisiae bub3 mutant strain, at 50.0 µM, active compounds read high
Outline: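 Inhibition values come from growth of compound-treated mutant yeast normalised to vehicle-treated controls.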

[6] = NCI Yeast Anticancer Drug Screen. Data for the mlh1 rad18 strain (AID 175); conditions: S. cerevisiae mlh1 rad18 strain growth inhibition; at 50.0 µM; active compounds read high
Outline: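 Test agents were incubated with a yeast strain of defined genotype (DNA damage repair defect). Inhibition of growth was derived by comparison with vehicle-exposed cultures.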

Measured: growth inhibition

COc1ccc(-n2nc3c(ccc4ccccc43)c2N)cc1
inactive: [1] 2.8% | [2] -8.5% | [3] 16.5% | [4] -2.05% | [5] -0.4% | [6] 8.5%

OC(C(=S)N1CCOCC1)(c1ccccc1)c1ccccc1
inactive: [1] 5.35% | [2] 17.6% | [3] -5% | [4] 25.8% | [5] 17.7% | [6] -12.2%

Clc1ccccc1OCc1cnc[nH]1
inactive: [1] -4.05% | [2] -23.7% | [3] -14.9% | [4] 6.2% | [5] -9.85% | [6] -8.7%

Cc1ncc(CO)c(Cc2ccc(N(C)C)cc2)c1O
inactive: [1] 3.15% | [2] -2.25% | [3] -5.9% | [4] -2.25% | [5] -58.8% | [6] 1.8%

COc1ccc(C)cc1S(=O)(=O)c1c(Cl)cccc1[N+](=O)[O-]
inactive: [1] -5.95% | [2] -15.4% | [3] 2.25% | [4] -20.5% | [5] -1.3% | [6] -36.8%

Cc1ccc(S(=O)(=O)OC2CCC(C(C)(C)C)C(Cl)C2)cc1 (stereo not drawn)
inactive: [1] -8% | [2] 8.3% | [3] 3.2% | [4] 9.55% | [5] 3.35% | [6] -6.75%

CC(C)N=C(NC#N)NS(=O)(=O)c1cnccc1Nc1ccc(Cl)cc1
inactive: [1] -11.1% | [2] 18.8% | [3] -13% | [4] -1.9% | [5] -18.1% | [6] 24.8%

c1ccc(CN2CCC(=NN3CCCCC3)CC2)cc1
inactive: [1] 19.9% | [2] -9.5% | [3] 23.2% | [4] 15.2% | [5] 17.9% | [6] -8.55%

O=C(N/C(=C\c1ccccc1)C(=O)N1CCNCC1)c1ccccc1
inactive: [1] -1% | [2] 5.3% | [3] 0.65% | [4] -26.8% | [5] 1.15% | [6] 9.65%

CCCCc1nc2c([nH]1)c(=O)n(C)c(=O)n2C
inactive: [1] 8.1% | [2] -10.9% | [3] 5.2% | [4] 4.85% | [5] -36.5% | [6] 4.25%

O=C(O)C1CC(Cl)C(O)C(Cl)C1 (stereo not drawn)
inactive: [1] -6.9% | [2] 8.4% | [3] 8.95% | [4] -56.3% | [5] -6.65% | [6] 9%

O=C(CC1=Nc2nnc(-c3nnc4n3C(=O)C(CC(=O)C3CC3)=N4)n2C1=O)C1CC1
inactive: [1] -10% | [2] 2.95% | [3] -5.25% | [4] -16.6% | [5] -4.8% | [6] -3.8%

CC(C)COC(=O)N1N=NC2C3CC(=O)C(O3)C21 (stereo not drawn)
inactive: [1] 9.8% | [2] -9.7% | [3] -14.2% | [4] 11.6% | [5] -7.75% | [6] -4.75%

CC1CCCCC1NC(=O)c1ccccc1 (stereo not drawn)
inactive: [1] -12% | [2] -10.6% | [3] -5.2% | [4] -34.8% | [5] -13.7% | [6] -3.1%

CN(/N=C/c1ccccn1)C1=NCCCCN1
inactive: [1] -33.5% | [2] 3.15% | [3] -23.1% | [4] 22.2% | [5] 8.9% | [6] -8.65%

Cc1ccc(S(=O)(=O)OC[C@H]2CC=CC[C@@H]2COS(=O)(=O)c2ccc(C)cc2)cc1
inactive: [1] -18.6% | [2] 31.6% | [3] 0.6% | [4] -29.6% | [5] 3.2% | [6] -6.1%

COc1cc2cnc(-c3ccncc3)c(N)c2cc1OC
inactive: [1] -0.75% | [2] 8.4% | [3] -11.6% | [4] 24.6% | [5] 7.8% | [6] 7.65%

CC1(C)C(CCO)CC1CCO (stereo not drawn)
inactive: [1] 2.25% | [2] -2.5% | [3] -1.45% | [4] -0.45% | [5] 0.4% | [6] -7.5%

CCC1CN2CCc3cc(OC)c(OC)cc3C2CC12CO2 (stereo not drawn)
inactive: [1] -5.6% | [2] -21.3% | [3] 3.15% | [4] -2.5% | [5] 48.8% | [6] -36.1%

COc1ccc(/C=N/N2CCN(/N=C/c3ccc(OC)c(O)c3)CC2)cc1O
inactive: [1] 22.1% | [2] 4.5% | [3] 15.1% | [4] 28.6% | [5] 1.05% | [6] 9.85%

O=C(O)/C=C/C(=O)N1Cc2cc3ccccc3nc2C1
inactive: [1] -5.75% | [2] -31.1% | [3] -45.8% | [4] -28.1% | [5] -56.2% | [6] -13.7%

COc1ccccc1NC(=O)C1=C(C)NC(C)=C(C(=O)Nc2ccccc2OC)C1c1ccc(N(C)C)cc1
inactive: [1] 50.2% | [2] 41.4% | [3] 61.4% | [4] 24.9% | [5] 46.2% | [6] 45%

CCCCOC(=O)CNC(=O)OC(C)(C)C
inactive: [1] -4.5% | [2] 11.8% | [3] -10.1% | [4] -2.1% | [5] -3.25% | [6] -15.5%

O=C1c2ccccc2C(=O)N1CC1CO1 (stereo not drawn)
inactive: [1] 2.85% | [2] 10.3% | [3] 0.5% | [4] -7.7% | [5] 3.4% | [6] 27.3%

CCOC1(OCC)C2(Cl)C(Cl)=C(Cl)C1(Cl)C1CCCC12 (stereo not drawn)
inactive: [1] 23.7% | [2] 3.75% | [3] 11.5% | [4] 17.1% | [5] -12.7% | [6] 20.6%

O=C/C(Cl)=C\Nc1ccc(C(=O)O)cc1
inactive: [1] -0.25% | [2] 2.15% | [3] -0.2% | [4] -23.1% | [5] -0.4% | [6] -10.7%

O=C(O)CC(CSCP(=O)(O)O)C(=O)O (stereo not drawn)
inactive: [1] 6.95% | [2] 1.55% | [3] 3.05% | [4] -7.85% | [5] 1.45% | [6] 15.7%

COC(=O)CCC(NC(=S)N/N=C(\C)c1cccs1)C(=O)OC (stereo not drawn)
inactive: [1] 14.1% | [2] -10.3% | [3] 17.3% | [4] 0.45% | [5] 7.4% | [6] -0.25%

Cn1cnc(N)c(N=O)c1=O
inactive: [1] -0.1% | [2] 8.65% | [3] 10.1% | [4] 18.7% | [5] -9.75% | [6] 6%

CCCCCCC(O)C/C=C\CCCCCCCC(=O)O (stereo not drawn)
inactive: [1] -14% | [2] -3.7% | [3] -30.9% | [4] 62.9% | [5] -9.2% | [6] -15.9%

O=c1n(-c2ccc(Cl)c(Cl)c2)c(=O)n(-c2ccc(Cl)c(Cl)c2)c(=O)n1-c1ccc(Cl)c(Cl)c1
inactive: [1] 3.5% | [2] 5.25% | [3] 9.35% | [4] -44.1% | [5] -3.85% | [6] 4.3%

O=C(/C=C\c1ccc(/C=C\C(=O)c2ccccc2O)cc1)c1ccccc1O
inactive: [1] 8.5% | [2] -13.3% | [3] -8.75% | [4] -3.75% | [5] 22.2% | [6] -23.3%

CC(=O)Oc1ccc2cc(NC(=O)c3ccccc3)c(=O)oc2c1
inactive: [1] 11.8% | [2] -2.85% | [3] -1.6% | [4] -62.4% | [5] -1.9% | [6] -3.35%

CCCCOB(OCCCC)OCCCC
inactive: [1] 6.1% | [2] -3.25% | [3] -12.6% | [4] 11.8% | [5] -1.65% | [6] -21.9%

C/C(C=C(C#N)C#N)=C\c1ccccc1
inactive: [1] 25.3% | [2] 11.3% | [3] -5.7% | [4] 14.2% | [5] 36.9% | [6] 17.6%

CC(=O)Nc1cc2[nH]c(=O)c3cc(Cl)ccc3c2cc1[N+](=O)[O-]
inactive: [1] 28.8% | [2] 36.1% | [3] 1.65% | [4] 27.1% | [5] 23.6% | [6] 57.8%

Oc1ccc(O)c2c1CC=CC2
inactive: [1] 12.2% | [2] 22.6% | [3] 27.9% | [4] 13% | [5] 18.3% | [6] 16.4%

Cc1cccc(NC(=O)NC(O)C(Cl)(Cl)Cl)c1 (stereo not drawn)
inactive: [1] 1.65% | [2] -3.35% | [3] -6.25% | [4] -43% | [5] -16.6% | [6] 0.95%

— PubChem BioAssay (NCI)
